# HT1080-NT tox: kills 2HG-producing HT-1080-NT fibrosarcoma cells; actives 1.6% (n = 360,000); Potency, µM (series often up to 46.1 µM), for the others: at the highest dose activity, negative = less viability, actives largely listed as cytotoxic; HT-1080-NT fibrosarcoma viability, CellTiter-Glo ATP luminescence, 48 h;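 further: NT is the 2HG producing partner of a matched IDH1 knockdown line; potency means the concentration at half of the fitted maximal effect; 0% = DMSO-treated cells and -100% = media-only wells without cells; nearly all actives have a fitted effect of over 55% in size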
#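 750 cells/well, RPMI + 5% FBS; 2 h settle, compound pin-transfer, 48 h at 37 degrees C. CellTiter-Glo 10 min RT, luminescence. Normalized to DMSO and media-only wells.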
# ALOX12 inh: inhibitors of human 12S-lipoxygenase ALOX12. P18054. purified 12hLO, xylenol orange hydroperoxide absorbance. Potency, µM (highest dose often 108 µM), inactives show at the top dose activity change, negative = inhibition, actives largely listed as inhibitors. actives 1.1% (n = 580,000). AID 1671190; further: potency means the concentration at half of the fitted maximal effect
# Target sequence (P18054 whole entry, looked up): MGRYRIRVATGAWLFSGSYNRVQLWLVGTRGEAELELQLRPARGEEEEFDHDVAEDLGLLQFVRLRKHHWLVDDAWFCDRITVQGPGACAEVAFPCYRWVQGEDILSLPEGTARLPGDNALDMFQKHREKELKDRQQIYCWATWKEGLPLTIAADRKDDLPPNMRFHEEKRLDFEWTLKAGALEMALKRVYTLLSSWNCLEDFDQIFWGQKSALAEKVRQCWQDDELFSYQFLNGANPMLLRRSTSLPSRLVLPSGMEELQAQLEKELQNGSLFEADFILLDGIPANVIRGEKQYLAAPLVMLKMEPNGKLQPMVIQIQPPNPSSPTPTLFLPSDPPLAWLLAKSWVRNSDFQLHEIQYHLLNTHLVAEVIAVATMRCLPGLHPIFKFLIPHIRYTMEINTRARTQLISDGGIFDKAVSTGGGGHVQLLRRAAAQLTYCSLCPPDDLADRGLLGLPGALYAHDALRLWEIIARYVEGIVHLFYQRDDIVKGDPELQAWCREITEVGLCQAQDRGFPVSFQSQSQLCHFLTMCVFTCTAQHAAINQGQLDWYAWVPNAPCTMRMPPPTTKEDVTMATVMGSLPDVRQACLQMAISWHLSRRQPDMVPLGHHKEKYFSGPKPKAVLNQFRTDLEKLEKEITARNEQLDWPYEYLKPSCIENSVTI
#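 Purified human 12hLO (150 nM final) in 25 mM Hepes, 0.01% Triton X-100, pH 7.0 was preincubated 15 min at room temperature with compound. Then 40 uM arachidonic acid was added, 30 min. Hydroperoxide was read by Fe-XO absorbance ratio 573/405 nm.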
# IL1B secr inh: inflammasome signaling inhibition, IL-1 beta readout; activity change, % at 57.5 µM; AID 743279; actives 4.7% (n = 360,000); THP-1 LPS/ATP IL-1B secretion, AlphaLISA, 16 h; stronger effect = lower value; in the data active means activity change below about -50%; inconclusive means mostly about -30% to -49%
#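 Secreted IL-1B measured by AlphaLISA bead assay after 16 h compound exposure of THP-1 cells; compounds (final up to 57.5 uM) added 1 h before LPS (250 ng/mL) and ATP (1.25 mM) stimulation; lower signal means less secretion.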
# TDP1 cell noCPT: qHTS for Inhibitors of human tyrosyl-DNA phosphodiesterase 1 (TDP1): qHTS in cells in absence of CPT | DT40 Tdp1-/- hTDP1 cells, no CPT, ATP luminescence, 48 h | Potency, µM (top dose mostly 46.2 µM), for the others: at the top dose activity change, negative = growth inhibition, hits mostly inhibitors | actives 15% (n = 420,000) | AID 686978, 2013; further: potency means the concentration at half of the fitted maximal effect; nearly all actives have a fitted effect of over 55% in size
#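 Growth kinetics read by CellTiter-Glo luminescence after ≥48 hr at 37 °C. Cells: DT40 Tdp1-/- stably carrying human TDP1, 400 per well, compound exposure in the absence of CPT (DMSO vehicle).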
# DT40 TDP1 CPT: DT40-hTDP1 cell growth loss with CPT; chicken DT40 Tdp1-/-;hTDP1 cells + 20 nM CPT, ATP luminescence, 48 h; AID 686979; Potency, µM (top dose mostly 46.2 µM), for the others: top-dose activity change, negative = growth inhibition, actives largely listed as inhibitors; actives 12% (n = 420,000); further: potency means the concentration at half of the fitted maximal effect; nearly all actives have a fitted effect of over 55% in size
#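 Cell growth measured by CellTiter-Glo luminescence after a minimum 48 h, 37 C compound exposure with 20 nM CPT in Tdp1-knockout DT40 cells stably expressing hTDP1, seeded 400/well; qHTS titration format.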
# HT1080 IDH1KD tx: toxicity to HT-1080 IDH1 knockdown cells (counter line); HT-1080 IDH1 knockdown viability, ATP luminescence, 48 h; Potency, µM (highest dose often 46.1 µM), for the others: at the highest dose activity, negative = toxicity, hits mostly cytotoxic; actives 2% (n = 360,000);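 further: potency means the concentration at half of the fitted maximal effect; 0% = DMSO wells and -100% = cell-free medium wells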
#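 CellTiter-Glo luminescence after 48 h compound exposure at 37 degrees C of IDH1-knockdown HT-1080 cells in 5% FBS RPMI. %Activity scaled between DMSO wells and cell-free media wells, with curves fitted and assigned curve classes.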
# * marks the source's active call; other numbers are inactive results; ? = inconclusive; . = no result shown; [ ] = dose if it differs, or a comment. This excerpt belongs to a sample that is enriched for hits. Unless noted, the call rests on the fitted dose curve; in most records, active means well fitted curve in the direction sought with a large enough effect; inconclusive means small, poorly fitted or top-dose-only effect, or another doubt; inactive means no such curve, though single readings can be large; an effect the other way counts as inactive or inconclusive. Unless noted, on the % scale 0 is the no-effect control and ±100 the full control effect.
SMILES,HT1080-NT tox,ALOX12 inh,IL1B secr inh,TDP1 cell noCPT,DT40 TDP1 CPT,HT1080 IDH1KD tx
CCCOc1ccc(CNC(=O)[C@H]2CCC[C@H]2NC(=O)c2ccncc2)cc1,.,16.7%,.,.,.,.
CSc1ccc2nnc(-c3ccc(C)cc3)n2n1,.,.,.,11.2µM*,?,.
Cc1ccc2nc(C(C)(C)C)c(Cc3ccccc3C(F)(F)F)n2c1,?,?,-8.5,14.6µM*,16.4µM*,?
CN(C)c1ccc(/C=C/c2nc3ccccc3o2)cc1,.,.,.,?,8.7%,.
CN(c1ccc(Cl)cc1)c1cc(=O)n(C)c2ccccc12,?,?,1.6,?,12.6µM*,?
Cc1ccccc1C1(CC(=O)N2CCCC(C)C2)CC(=O)N(Cc2cccnc2)C1=O (stereo not drawn),.,20.2%,.,-28.1%,18.7%[9.04 µM],.
Cc1ccc(Cn2c(SCC(=O)N(C)C3CCS(=O)(=O)C3)nc3ccccc3c2=O)cc1 (stereo not drawn),-11.8%,-0.7%,-54.8*,?,-21.1%,-0.3%
CCOC(=O)CC(NS(=O)(=O)c1ccc2[nH]c3c(c2c1)CCCC3)c1ccccc1Cl (stereo not drawn),.,4.7%,.,?,18.4µM*,.
Cc1ccc(C23CC4CC(CC(C(=O)Nc5cc(Cl)ccc5Cl)(C4)C2)C3)cc1,.,7.9%,.,.,.,.
CCn1nc(C)cc1C(=O)N1CCCC(C(=O)c2ccc(OC)cc2C)C1 (stereo not drawn),1.0%,-5.9%,54.1,9.2µM*,23.1µM*,-10.0%
Cn1nc(-c2ccc(Cl)cc2)c2cc(C(=O)N3CCN(c4ccccc4)CC3)sc21,-4.3%,?,-9.1,?,?,-0.8%
CCOc1ccc(NC(=O)N(C(C)C)C2CCN(C(C)=O)CC2)cc1,.,-7.4%,.,-7.4%,3.3%,.
CCCCc1ccc(C(=O)NC(Cc2ccccc2)C(=O)O)cc1 (stereo not drawn),.,8.6%,.,.,.,.
Cc1ccc(C2Cn3nnc(C(=O)N4CCN(C(=O)c5ccc(C(C)(C)C)cc5)CC4)c3CO2)cc1 (stereo not drawn),.,15.7%,.,.,.,.
O=c1c2ccccc2nc(SCCN2CCCCC2)n1CCc1ccccc1,?,1.8%,-60.2*,20.6µM*,?,14.6µM*
COc1ccc(C(=O)N2[C@@H]3CC[C@H]2CC(NC(=O)c2ccc(F)cc2)C3)cn1 (stereo partly drawn),.,-4.0%,.,.,.,.
COc1ccccc1OCC(=O)Nc1ccc(S(=O)(=O)N2CCCCCC2)cc1,5.2%,-9.2%,-4.3,?,?,-6.5%[9.24 µM]
Cc1c(C(=O)NCc2ccccc2)oc2c1-c1[nH]ncc1CC2,.,0.0%,.,-16.4%,?,.
COc1ccc(CNC(=O)NCCc2noc(-c3ccncc3)n2)cc1,.,24.7%,.,.,.,.
Cc1ccc(/C=C(\C#N)C(=O)Nc2cccc(Cl)c2)o1,.,0.6%,.,-14.4%,1.3µM*,.
O=S(=O)(Cc1ccccc1Cl)N1CCc2ccccc21,.,20.6%,.,.,.,.
CCNC(=O)c1cc2c(c(-c3cccc(-c4cccc(C(=O)N(C)C)c4)c3)n1)[C@@H](CCO)N(S(=O)C(C)(C)C)C2 (stereo partly drawn),6.6%,?,-22.6,20.6µM*,?,5.3%
Cc1cc(C)c(N(C(=O)Cn2nnc3ccccc32)C(C(=O)NC(C)(C)C)c2ccsc2)c(C)c1 (stereo not drawn),5.7%,-9.2%,11.6,?,16.4µM*,-23.7%
CC(=O)NC(c1ccc(C(C)C)cc1)c1ccc2cccnc2c1O (stereo not drawn),?,-15.3%,167.5,1.3µM*,2.59µM*,?
O=C(N(c1ccccc1)c1ccccc1)N(c1ccccc1)c1ccccc1,-1.6%,22.3%,-22.7,20.6µM*,?,-28.5%
SMILES,HT1080-NT tox,ALOX12 inh,IL1B secr inh,TDP1 cell noCPT,DT40 TDP1 CPT,HT1080 IDH1KD tx
CC1(C(=O)O)CCN(Cc2ccccc2)CC1,.,-0.5%[12.5 µM],.,.,.,.
Cc1nc(Nc2ccccc2)sc1-c1ccccc1,?,?,-13.4,?,?,?
c1ccc2c(Nc3ccc(N4CCOCC4)cc3)nc(N3CCOCC3)nc2c1,?,-6.2%,-70.3*,20.6µM*,?,?
CCN1CCN(c2nc(N)c([N+](=O)[O-])c(Nc3ccc(C)cc3)n2)CC1,-0.5%,-26.4%,-61.5*,?,?,0.0%
Cc1ccc(NC(=O)C(C)Sc2ccccc2)c(C)c1 (stereo not drawn),.,5.0%,.,.,.,.
Cc1ccc(C(=O)N2CCN(c3cccc(Cl)c3)CC2)cc1-n1c(C)nc2cccnc21,.,-16.3%,.,9.2µM*,10.3µM*,.
CCOc1ccc(C(=O)NCc2ccc3c(c2)CCN3C(=O)c2ccc(Cl)cc2)cc1,.,-27.2%,.,2.1%,-7.5%,.
CCNC(=O)NC1(CCOC)CCN(Cc2cccc(C)c2)CC1,.,53.5%,.,.,.,.
O=C(Cc1ccc(F)cc1)N1CCC(c2nn(-c3ccc(Cl)cc3)c(=O)[nH]2)CC1,.,28.2µM*,.,.,.,.
Cc1cc(C(=O)C(C)OC(=O)c2ccc(NC(=O)CC#N)cc2)c(C)n1-c1ccc(OC(F)F)cc1 (stereo not drawn),-19.3%,467.6%,?,11.6µM*,23.1µM*,25.9µM*
COc1ccccc1Cc1c(-c2ccc(OC)c(OC)c2)nc2ccc(C)cn12,?,-23.5%,-24.2,23.1µM*,?,?
O=C(NC1CCCCC1)Oc1cc2oc(=O)sc2cc1Br,-4.9%,?,-17.1,?,16.4µM*,-4.4%
CCc1ccc(CNC(=O)CN2C(=O)C3CCCCN3c3ccc(C(=O)N4CCCC4)cc32)cc1 (stereo not drawn),.,-18.3%,.,?,?,.
CC(O)c1cc2n(n1)CCCN(CC(=O)N1CCOc3ccccc31)C2 (stereo not drawn),.,32.3%,.,.,.,.
CCOc1ccc2c(c1)c(=O)c(C(=O)c1ccc3c(c1)OCO3)cn2Cc1cccc(F)c1,.,?,.,23.1µM*,?,.
Cc1cc(C)c(OCCCCN2CCC(C)CC2)c(Br)c1,?,-10.3%,-78.2*,?,?,?
O=C(Cn1nc2ccccc2n1)N/N=C/c1cc([N+](=O)[O-])ccc1O,-10.0%,?,207.7,?,?,?
Fc1ccc(-c2noc3ncnc(NCc4ccc(Cl)cc4)c23)cc1,.,-14.9%,.,?,?,.
COc1ccc(CNC(=O)CSc2cccc3cccnc23)cc1,8.2%,28.1%,5.6,-4.1%,-4.0%,4.7%
Cc1csc(N(C(=O)c2ccccc2F)c2ccccc2)n1,-0.2%,-3.7%,10.9,10.3µM*,23.1µM*,-4.4%
CC(Cc1cccs1)NC(=S)Nc1ccc(Cl)cc1 (stereo not drawn),?,39.8µM*,-96.2*,?,?,?

# Source: PubChem (National Center for Advancing Translational Sciences (NCATS))
